According to PubChem BioAssay (EPA / NIEHS):
Records with an inconclusive call do not appear. A structure can be active in one record and inactive in another. Calls of active or inactive are those of the source. How the source made its calls: active means hit-call score of the fitted dose curve at least 0.9, where 1 is the maximum; inconclusive means response in the unintended direction; inactive means score below 0.9.

Test: TOX21_p53_BLA_p2_viability: Viability Assessment in the Tox21 HCT-116 p53 Agonism Beta-lactamase Assay, Phase 2 (AID 2283591);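 further: compound exposure lasted 16 h at 37 °C; actives lower the ATP signal meaning cytotoxicity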
Source text: TOX21_p53_BLA_p2 is a cell-based, single-readout assay that uses HCT116, a human intestinal cell line, […] in a 1536-well plate.TOX21_p53_BLA_p2_viability is an assay readout measuring cellular ATP content and detected with CellTiter-Glo Luciferase-coupled ATP quantitation.TOX21_p53_BLA_p2_viability used a type of viability reporter where loss-of-signal activity can be used to understand changes in the cell viability. Furthermore, this assay endpoint can be referred to as a secondary readout, because this assay has produced multiple assay endpoints where this one serves a viability function. To generalize the intended target to other relatable targets, this assay endpoint is annotated to the cell cycle intended target family, where the subfamily is cytotoxicity.
Thawing Method: Place 14 mL of pre-warmed thaw medium into a 15 mL of conical tub. Remove the vial of cells to be thawed from liquid nitrogen and thaw rapidly by placing at 37C in a water bath with gentle agitation for 1-2 minutes. Decontaminate the vial by wiping with 70% ethanol before opening in a biological safety cabinet. Transfer the vial contents drop-wise into 14 mL of thaw medium in a sterile 15-mL conical tub. Centrifuge cells at 900 rpm for 4 minutes and resuspend in thaw medium. Transfer contents to the T75 tissue culture flask containing Thaw Medium and place flask in a humidified 37C/5% CO2 incubator. Switch to growth medium at first passage.Propagation Method: Aspirate medium, rinse once in DPBS, add 0.25% Trypsin/EDTA and swirl to coat the cell evenly. Add an equal volume of Growth Medium to inactivate Trypsin after 2-3 minutes incubation at 37C. Centrifuge cells at 900 rpm for 4 minutes and resuspend in growth medium. Cell should be passage or fed at least twice a week.Assay Protocol: Harvest cells from culture in growth medium and resuspend in assay medium. 2.2 Dispense 4000 cells/5 uL/well into 1536-well black/clear bottom plates using a Multidrop dispenser. After the cells were incubated at 37C for 5 hours, 23 nL of compounds dissolved in DMSO were transferred to the assay plate by a PinTool resulting in a 217-fold dilution. Incubate the plates for 16 hours at 37C, 5% CO2. Add 1 uL of 6X LiveBLAzer FRET B/G (CCF4-AM) Substrate Mixture to each well using a BioRAPTR dispenser and incubate the plates at room temperature for 2 hours. Measure fluorescence intensity at 460 and 530 nm emission and 405 nm excitation by an Envision detector. Data is expressed as the ratio of 460nm/530nm emissions. Add 4 uL of Cell-titer Glo to each well using BioRAPTR and incubate the plates at room temperature for […]. For cell viability readout that measures cytotoxicity, 4 ul/well of CellTiter-Glo reagent was added into the assay plates using a Flying Reagent Dispenser. After 30 min incubation at room temperature, the luminescence intensity in the plates was measured using a ViewLux plate reader.
For CC(C)(C)C(=O)C(Oc1ccc(Cl)cc1)n1cncn1 (stereo not given), the outcome was “inactive”. For N#Cc1c[nH]cc1-c1cccc2c1OC(F)(F)O2, the outcome was “inactive”. In the case of COC(=O)NS(=O)(=O)c1ccc(N)cc1, the outcome is reported as “inactive”. In the case of CCN(CC)c1nc(C)cc(OP(=S)(OC)OC)n1, the outcome is reported as “inactive”. With CCSC(=O)N1CCCCCC1 the outcome was “inactive”. With CCCCC(O)(Cn1cncn1)c1ccc(Cl)cc1Cl (stereo not given) the outcome was “inactive”. In the case of COP(=S)(OC)SCn1nnc2ccccc2c1=O, the outcome is reported as “inactive”. For CCOC(=O)C(C)OC(=O)c1cc(Oc2ccc(C(F)(F)F)cc2Cl)ccc1[N+](=O)[O-] (stereo not given), the outcome was “inactive”. In the case of CCC(C)n1c(=O)[nH]c(C)c(Br)c1=O (stereo not given), the outcome is reported as “inactive”. For CCCCOCN(C(=O)CCl)c1c(CC)cccc1CC, the outcome was “inactive”. For Nc1c(Cl)c(Cl)nc(C(=O)O)c1Cl, the outcome was “inactive”. In the case of C=CCOC(=O)C(C)(C)OC(=O)c1cc(-n2c(=O)cc(C(F)(F)F)n(C)c2=O)ccc1Cl, the outcome is reported as “inactive”. In the case of COCC(C)N(C(=O)CCl)c1c(C)csc1C (stereo not given), the outcome is reported as “inactive”. In the case of CC1(C)C(C(=O)OC(C#N)c2cccc(Oc3ccccc3)c2)C1(C)C (stereo not given), the outcome is reported as “inactive”. With O=C1C2CC=CCC2C(=O)N1SC(Cl)(Cl)Cl (stereo not given) the outcome was “inactive” and the AC50 was 25.6 µM (active). For CC(C)NC(=O)N1CC(=O)N(c2cc(Cl)cc(Cl)c2)C1=O, the outcome was “inactive”. In the case of COP(=S)(OC)Oc1ccc([N+](=O)[O-])c(C)c1, the outcome is reported as “inactive”. With CC1(C)CCC(=Cc2ccc(Cl)cc2)C1(O)Cn1cncn1 (stereo not given) the outcome was “inactive”. With CNC(=O)N(C)c1nnc(C(C)(C)C)s1 the outcome was “inactive”. For Cc1cc(C)nc(Nc2ccccc2)n1, the outcome was “inactive”. In the case of CC(C)N1C(=O)N(c2ccccc2)CSC1=NC(C)(C)C, the AC50 is reported as 84.6 µM (active). For CSC(=O)c1c(C(F)F)nc(C(F)(F)F)c(C(=O)SC)c1CC(C)C, the outcome was “inactive”. With CCOP(=O)(OCC)Oc1nc(Cl)c(Cl)cc1Cl the outcome was “inactive”. For CC(C)Oc1cccc(NC(=O)c2ccccc2C(F)(F)F)c1, the outcome was “inactive”. With Cc1c(COC(=O)[C@@H]2[C@H](/C=C(\Cl)C(F)(F)F)C2(C)C)cccc1-c1ccccc1 the outcome was “inactive”. With CS(=O)(=O)c1cc(C(F)(F)F)ccc1C(=O)c1cnoc1C1CC1 the outcome was “inactive”. In the case of CC1(C)C(C=C(Cl)Cl)C1C(=O)OC(C#N)c1cccc(Oc2ccccc2)c1 (stereo not given), the outcome is reported as “inactive”. With Clc1nc(Cl)nc(Nc2ccccc2Cl)n1 the outcome was “inactive”. In the case of CN/C(=N\[N+](=O)[O-])NCc1cnc(Cl)s1, the outcome is reported as “inactive”. For COP(=O)(OC)O/C(C)=C/C(=O)N(C)C, the outcome was “inactive”. With COCC(=O)N(c1c(C)cccc1C)C(C)C(=O)OC (stereo not given) the outcome was “inactive”. For COc1ccc(-c2ccccc2)cc1NNC(=O)OC(C)C, the outcome was “inactive”. With CO/N=C(/C1=NOCCO1)c1ccccc1Oc1ncnc(Oc2ccccc2Cl)c1F the outcome was “inactive”. In the case of Nc1cnn(-c2ccccc2)c(=O)c1Cl, the outcome is reported as “inactive”. With COc1cc(OC)nc(NC(=O)NS(=O)(=O)c2ncccc2OCC(F)(F)F)n1 the outcome was “inactive”. In the case of CS(=O)(=O)c1ccc(C(=O)C2C(=O)CCCC2=O)c([N+](=O)[O-])c1, the outcome is reported as “inactive”. For O=C(Nc1ccccc1-c1ccc(Cl)cc1)c1cccnc1Cl, the outcome was “inactive”. In the case of Nc1c(Cl)c(F)nc(OCC(=O)O)c1Cl, the outcome is reported as “inactive”. In the case of CCNP(=S)(OC)O/C(C)=C/C(=O)OC(C)C (stereo not given), the outcome is reported as “inactive”.
